Reference: PubChem BioAssay AID1159580 (chemical genetic matrix, 2015)
Among all 5,500 compounds or so, about 2,000 (36%) were called active. Another 18% or so got no clear call; they are omitted. Cut-off read from the data, not from the text of the source: active = normalized growth mostly below about 0.91 (no sharp cut-off); inconclusive = no clear call, values can overlap the other calls; inactive = mostly above about 0.92. The list shows a part of the results.

Test: chemical genetic growth profiling, strain panel (AID 1159580);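 note: tested at 20 µM; growth read once vehicle control cultures reached saturation at 30 °C; 1 = growth at the plate median or of vehicle wells; lower values mean less growth of the strain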
Settings: growth OD

Measured: normalized growth

Cc1ccc(C(C)C)cc2c(C)ccc1-2
inactive: S. cerevisiae deletion strains, locus YJR043C, strain POL32, hits give low values 0.977 | S. cerevisiae deletion strains, locus YJR066W, strain TOR1, hits give low values 0.925 | S. cerevisiae deletion strains, locus YKL009W, strain mrt4, hits give low values 1.04 | S. cerevisiae deletion strains, locus YKL068W, hits give low values 1 | S. cerevisiae deletion strains, locus YKL085W, strain MDH1 (second series), hits give low values 1 | S. cerevisiae deletion strains, locus YKL085W, strain MDH1, hits give low values 1 | S. cerevisiae deletion strains, locus YKL160W, strain elf1, hits give low values 0.989 | S. cerevisiae deletion strains, locus YKL190W, strain CNB1, hits give low values 0.986 | S. cerevisiae deletion strains, locus YKR001C, strain vps1, hits give low values 1 | S. cerevisiae deletion strains, locus YKR026C, strain gcn3, hits give low values 1 | S. cerevisiae deletion strains, locus YKR091W, strain srl3, hits give low values 1 | S. cerevisiae deletion strains, locus YLL001W, strain dnm1, hits give low values 0.976 | S. cerevisiae deletion strains, locus YLL026W, hits give low values 0.998 | S. cerevisiae deletion strains, locus YLL041C, strain sdh2, hits give low values 1.01 | S. cerevisiae deletion strains, locus YLR027C, strain aat2, hits give low values 0.991 | S. cerevisiae deletion strains, locus YLR039C, strain RIC1, hits give low values 0.92 | S. cerevisiae deletion strains, locus YLR058C, strain SHM2, hits give low values 1 | S. cerevisiae deletion strains, locus YLR102C, strain apc9, hits give low values 1.02 | S. cerevisiae deletion strains, locus YLR113W, strain HOG1, hits give low values 1.03 | S. cerevisiae deletion strains, locus YLR221C, strain rsa3, hits give low values 1.02 | S. cerevisiae deletion strains, locus YLR258W, strain gsy2, hits give low values 0.999 | S. cerevisiae deletion strains, locus YLR262C, strain YPT6 (second series), hits give low values 1.01 | S. cerevisiae deletion strains, locus YLR262C, strain YPT6, hits give low values 0.909 | S. cerevisiae deletion strains, locus YLR268W, strain sec22, hits give low values 1.01 | S. cerevisiae deletion strains, locus YLR320W, strain mms22, hits give low values 1.01 | S. cerevisiae deletion strains, locus YLR330W, strain CHS5, hits give low values 1 | S. cerevisiae deletion strains, locus YLR342W, strain FKS1 (second series), hits give low values 0.944 | S. cerevisiae deletion strains, locus YLR342W, strain FKS1, hits give low values 1.03 | S. cerevisiae deletion strains, locus YLR357W, strain rsc2, hits give low values 0.982 | S. cerevisiae deletion strains, locus YLR370C, strain arc18, hits give low values 0.995 | S. cerevisiae deletion strains, locus YLR371W, strain rom2, hits give low values 1 | S. cerevisiae deletion strains, locus YLR384C, strain iki3, hits give low values 0.997 | S. cerevisiae deletion strains, locus YLR418C, strain cdc73, hits give low values 0.962 | S. cerevisiae deletion strains, locus YML016C, strain PPZ1, hits give low values 1 | S. cerevisiae deletion strains, locus YML032C, strain rad52, hits give low values 1.03 | S. cerevisiae deletion strains, locus YML120C, strain ndi1, hits give low values 1 | S. cerevisiae deletion strains, locus YML124C, strain tub3, hits give low values 1.02 | S. cerevisiae deletion strains, locus YMR058W, strain fet3, hits give low values 1.01 | S. cerevisiae deletion strains, locus YMR078C, strain ctf18, hits give low values 1.02 | S. cerevisiae deletion strains, locus YMR125W, strain sto1, hits give low values 1 | S. cerevisiae deletion strains, locus YMR129W, hits give low values 1.01 | S. cerevisiae deletion strains, locus YMR205C, strain PFK2, hits give low values 0.981 | S. cerevisiae deletion strains, locus YMR223W, strain ubp8, hits give low values 1.02 | S. cerevisiae deletion strains, locus YMR231W, strain pep5, hits give low values 0.978 | S. cerevisiae deletion strains, locus YMR263W, strain SAP30, hits give low values 0.993 | S. cerevisiae deletion strains, locus YMR307W, strain GAS1, hits give low values 0.914 | S. cerevisiae deletion strains, locus YNL067W, strain RPL9B, hits give low values 0.993 | S. cerevisiae deletion strains, locus YNL071W, strain lat1, hits give low values 0.991 | S. cerevisiae deletion strains, locus YNL183C, strain NPR1, hits give low values 0.981 | S. cerevisiae deletion strains, locus YNL209W, strain ssb2, hits give low values 1.01 | S. cerevisiae deletion strains, locus YNL233W, strain BNI4, hits give low values 0.989 | S. cerevisiae deletion strains, locus YNL248C, strain rpa49, hits give low values 1.02 | S. cerevisiae deletion strains, locus YNL250W, strain rad50, hits give low values 1.05 | S. cerevisiae deletion strains, locus YNL271C, strain bni1, hits give low values 1.03 | S. cerevisiae deletion strains, locus YNL298W, strain CLA4, hits give low values 1.02 | S. cerevisiae deletion strains, locus YNL307C, strain MCK1, hits give low values 0.995 | S. cerevisiae deletion strains, locus YNL322C, strain KRE1 (second series), hits give low values 0.994 | S. cerevisiae deletion strains, locus YNR049C, strain mso1, hits give low values 1 | S. cerevisiae deletion strains, locus YNR052C, strain pop2, hits give low values 1.02 | S. cerevisiae deletion strains, locus YOL006C, strain TOP1, hits give low values 1.02 | S. cerevisiae deletion strains, locus YOL012C, strain htz1 0.644 | S. cerevisiae deletion strains, locus YOL147C, strain pex11, hits give low values 1.03 | S. cerevisiae deletion strains, locus YOR001W, strain rrp6, hits give low values 1.04 | S. cerevisiae deletion strains, locus YOR061W, strain CKA2, hits give low values 1.01 | S. cerevisiae deletion strains, locus YOR069W, strain VPS5, hits give low values 1 | S. cerevisiae deletion strains, locus YOR070C, strain gyp1, hits give low values 0.994 | S. cerevisiae deletion strains, locus YOR080W, strain dia2, hits give low values 1.01 | S. cerevisiae deletion strains, locus YOR083W, strain WHI5, hits give low values 0.987 | S. cerevisiae deletion strains, locus YOR106W, strain vam3, hits give low values 1.01 | S. cerevisiae deletion strains, locus YOR136W, strain idh2, hits give low values 1.03 | S. cerevisiae deletion strains, locus YOR144C, strain elg1, hits give low values 1.02 | S. cerevisiae deletion strains, locus YOR184W, strain ser1, hits give low values 0.991 | S. cerevisiae deletion strains, locus YOR231W, strain MKK1, hits give low values 0.984 | S. cerevisiae deletion strains, locus YOR265W, strain rbl2, hits give low values 0.992 | S. cerevisiae deletion strains, locus YOR270C, strain vph1, hits give low values 1.1 | S. cerevisiae deletion strains, locus YOR290C, strain snf2, hits give low values 0.98 | S. cerevisiae deletion strains, locus YOR316C, strain cot1, hits give low values 1.02 | S. cerevisiae deletion strains, locus YPL051W, strain arl3, hits give low values 0.984 | S. cerevisiae deletion strains, locus YPL078C, strain atp4, hits give low values 0.979 | S. cerevisiae deletion strains, locus YPL106C, strain sse1, hits give low values 0.997 | S. cerevisiae deletion strains, locus YPL240C, strain hsp82, hits give low values 0.999 | S. cerevisiae deletion strains, locus YPL241C, strain CIN2, hits give low values 1 | S. cerevisiae deletion strains, locus YPL256C, strain CLN2, hits give low values 0.98 | S. cerevisiae deletion strains, locus YPR119W, strain clb2, hits give low values 1.02 | S. cerevisiae deletion strains, locus YPR141C, strain kar3, hits give low values 1.01 | S. cerevisiae deletion strains, locus YPR163C, strain tif3, hits give low values 1.04 | S. cerevisiae deletion strains, locus YPR167C, strain met16, hits give low values 1.02 | S. cerevisiae deletion strains, strain wtn01, hits give low values 1.04 | S. cerevisiae strains, strain wild type, hits give low values 0.995
